Measured values: the antibiotic and cytotoxicity screens of Wong et al. (2023)
About 3,300 (8.5%) of roughly 39,000 compounds were called active. For the sample, actives were picked, then their nearest neighbours and some compounds at random.

The compounds below were run on HepG2 (assay: cytotoxicity call (relative viability < 0.9)). Settings: 10 µM.

Row | Structure (SMILES) | cytotoxicity call
1 | NNC(=O)[C@@H](N)Cc1ccccc1 | inactive
2 | C[C@@H]1CN([C@H](C)CO)C(=O)c2cccc(NC(=O)c3ccc(-c4nccs4)cc3)c2O[C@H]1CN(C)C(=O)Nc1ccc2c(c1)OCO2 | inactive
3 | C[C@@H]1CN([C@H](C)CO)C(=O)c2cc(Br)cnc2O[C@H]1CN(C)C(=O)Nc1ccc2c(c1)OCO2 | inactive
4 | CN(C)CCCNC(=O)C[C@H]1CC[C@@H]2[C@H](COc3ccc(NC(=O)c4ccc5c(c4)OCO5)cc3C(=O)N2C)O1 | inactive
5 | C[C@H](CO)N1C[C@H](C)[C@H](CN(C)C(=O)Nc2cc(F)ccc2F)Oc2cc(/C=C/c3ccccc3)ccc2S1(=O)=O | inactive
6 | CC(C)C(=O)[C@@H]1C(=O)O[C@@H](c2ccoc2)[C@]2(C)[C@H](O)[C@@H](O)[C@@]34O[C@]5(C)O[C@]3([C@H]12)[C@H](O)[C@@]1(O)[C@H](O)[C@]2(C)C[C@]1(O5)[C@@]4(C)[C@H]2CC(=O)O | active
7 | C[C@@H]1CN([C@@H](C)CO)C(=O)c2cc(NC(=O)Nc3ccccc3)ccc2O[C@@H](C)CCCCO[C@H]1CN(C)Cc1ccc(Cl)c(Cl)c1 | inactive
8 | C[C@@H]1CN([C@@H](C)CO)S(=O)(=O)c2ccc(-c3cncnc3)cc2O[C@@H]1CN(C)C(=O)NC1CCCC1 | inactive
9 | C[C@@H]1CCCCO[C@H](CN(C)Cc2ccc(C(F)(F)F)cc2)[C@H](C)CN([C@@H](C)CO)C(=O)c2cc(NC(=O)CCC(F)(F)F)ccc2O1 | active
10 | CNC(=O)c1c(O)c2ccccc2[nH]c1=O | inactive
11 | COc1ccc2c3c(n(c2c1)C)[C@H](CO)N(C[C@]13CCN(CC1)C(=O)CN1CCOCC1)C(=O)Nc1ccc(cc1)F | inactive
12 | COc1ccc(NC(=O)N(C)C[C@@H]2Oc3ccc(NC(=O)C4CC4)cc3CC(=O)N([C@H](C)CO)C[C@H]2C)cc1 | inactive
13 | C[C@H](CO)N1C[C@H](C)[C@@H](CN(C)C(=O)Cc2ccccn2)Oc2ncc(C#CC3CCCCC3)cc2C1=O | inactive
14 | C[C@@H]1CN([C@H](C)CO)C(=O)c2cc(NS(=O)(=O)c3cccs3)ccc2O[C@@H]1CN(C)C(=O)Nc1cccc2ccccc12 | inactive
15 | O=C(C[C@@H]1CC[C@@H]2[C@H](COC[C@H](O)CN2Cc2cc(F)ccc2F)O1)N[C@@H]1CCN(Cc2ccccc2)C1 | inactive
16 | COc1ccc(S(=O)(=O)Nc2ccc3c(c2)C(=O)N([C@H](C)CO)C[C@H](C)[C@H](CN(C)Cc2ccc(C(F)(F)F)cc2)OCCCC[C@H](C)O3)cc1 | inactive

Row | Structure (SMILES) | cytotoxicity call
17 | Cc1noc(C)c1NC(=O)Nc1ccc2c(c1)C(=O)N([C@@H](C)CO)C[C@@H](C)[C@@H](CN(C)C(=O)Nc1cccc3ccccc13)O2 | inactive
18 | O=C(CN1CCOCC1)NCC[C@H]1CC[C@H](NC(=O)Nc2ccccc2)[C@@H](CO)O1 | inactive
19 | Cn1cnc(S(=O)(=O)N2CC[C@@H](O)[C@@H]2Cc2cnn(C)c2)c1 | inactive
20 | C[C@H]1CCCCO[C@H](CN(C)CC2CCCCC2)[C@@H](C)CN([C@@H](C)CO)C(=O)c2cc(NC(=O)NC3CCCCC3)ccc2O1 | active
21 | COc1ccc(COC[C@]23Oc4ccccc4[C@H]([C@H]2CO[Si](C)(C)C(C)(C)C)N(C(=O)CC(C)=O)C(=O)N3C)cc1 | inactive
22 | CSCC[C@H](NC(=O)[C@H](Cc1c[nH]c2ccccc12)NC(=O)CNC(=O)[C@@H](NC(=O)[C@H](Cc1ccc(OS(=O)(=O)O)cc1)NC(=O)[C@H](CC(=O)O)NC(=O)[C@H](CCC(N)=O)NC(=O)[C@@H]1CCC(=O)N1)[C@@H](C)O)C(=O)N[C@@H](CC(=O)O)C(=O)N[C@@H](Cc1ccccc1)C(N)=O | inactive
23 | C[C@@H]1CCCCO[C@H](CN(C)S(=O)(=O)c2ccc(Cl)cc2)[C@H](C)CN([C@H](C)CO)C(=O)c2cc(NC(=O)NC3CCCCC3)ccc2O1 | active
24 | COc1ccc(S(=O)(=O)N(C)C[C@@H]2Oc3ccc(NC(=O)NC(C)C)cc3CC(=O)N([C@@H](C)CO)C[C@H]2C)cc1 | inactive
25 | C#CC1(O)CCC2C3CCC4=CC(=O)CCC4C3CCC21C (configuration not stated) | inactive
26 | C[C@@H]1CCCCO[C@@H](CN(C)Cc2ccccc2)[C@H](C)CN([C@@H](C)CO)C(=O)c2cc(NC(=O)NC3CCCCC3)ccc2O1 | inactive
27 | O=C1CN(N=Cc2ccc([N+](=O)[O-])o2)C(=O)N1 | active
28 | Cc1cccc2c1OCC[C@@H](N)C2=O | inactive
29 | C[C@@H]1CN([C@@H](C)CO)C(=O)c2cccc(NS(=O)(=O)c3cn(C)cn3)c2O[C@H]1CN(C)CC1CC1 | inactive
30 | COc1cccc(S(=O)(=O)N2C[C@H](O)COC[C@H]3O[C@@H](CC(=O)N4CCN(c5ccccc5)CC4)CC[C@@H]32)c1 | inactive
31 | COc1ccc(S(=O)(=O)Nc2cccc3c2O[C@H](CN(C)C(=O)Nc2cccc4ccccc24)[C@H](C)CN([C@H](C)CO)C3=O)cc1 | inactive
32 | C[C@@H]1CCCCO[C@@H](CN(C)C(=O)NC2CCCCC2)[C@@H](C)CN([C@@H](C)CO)C(=O)c2cc(NS(=O)(=O)c3ccc(Cl)cc3)ccc2O1 | inactive
